{"source": "PubChem BioAssay", "data": [{"tested_on": "Wnt5a (protein binding on small-molecule microarray)", "experiment": "Wnt5a binders on small-molecule microarray, primary screen, biophysical, 635/667 nm fluorescence (AID 1142);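 further: fluorescence read at 667 nm with signal to noise per printed feature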", "settings": "635 nm fluorescence, higher = more signal", "values": [{"compound": "CO[C@H]1COC(=O)[C@@H](Cc2ccccc2)NC(=O)[C@@H](C)COC(=O)CCC[C@@H]1C", "composite z-score": 0.0124}, {"compound": "CCOC(=O)[C@H](CC(C)C)NC(=O)CCC1CC(OC(=O)NCCc2ccc(F)cc2)CC2(CCCC(COC(=O)NCCc3ccccc3OC)O2)O1", "note": "(some centres not stated)", "composite z-score": 0.145}, {"compound": "CCc1cc2c(nc1CC)CCN(CCC(C)=NO[C@H](C)c1cn([C@H](CO)Cc3ccccc3)nn1)C2", "composite z-score": 0.167}, {"compound": "CO[C@H]1COC(=O)CC=C[C@@H](C)[C@H](NS(=O)(=O)c2ccc(C)cc2)COC(=O)CCC[C@@H]1C", "composite z-score": 0.118}, {"compound": "C=Cc1ccc([C@H]2N[C@H](C(=O)O)CC[C@@H]2C)cc1", "composite z-score": -0.0905}, {"compound": "CO[C@H]1COC(=O)[C@@H](C)COC(=O)[C@H](COCc2ccccc2)NC(=O)CC=C[C@H]1C", "composite z-score": -0.171}, {"compound": "CCOC(=O)[C@H](CC(C)C)NC(=O)CCC1CC(OC(=O)NCc2cccc3ccccc23)CC2(CCCC(COC(=O)NCCC(C)C)O2)O1", "note": "(some centres not stated)", "composite z-score": 0.0463}, {"compound": "CO[C@H]1COC(=O)CC=C[C@@H](C)[C@H](OC)COC(=O)[C@@H]2CCCN2C(=O)CC=C[C@@H]1C", "composite z-score": -0.0779}, {"compound": "O=C1[C@H]2[C@H]3[C@H](O)[C@H](O)CC(=NOCc4ccccc4)[C@H]3CC[C@H]2C(=O)N1Cc1ccc2c(c1)OCO2", "composite z-score": -0.0988}, {"compound": "Cc1ccc(S(=O)(=O)NC(CCc2ccccc2)CC(=O)C(C)(C)C)cc1", "note": "(configuration not stated)", "composite z-score": 0.375}, {"compound": "O=C1C=C[C@@H](O)[C@@H]2[C@@H]3C(=O)N(C[C@@H]4CCCO4)C(=O)[C@@H]3CC[C@@H]12", "composite z-score": -0.142}, {"compound": "CC(C)=CCCC(C)=CCON=C1C[C@@H](O)[C@@H](O)[C@@H]2[C@@H]3C(=O)N(Cc4ccccc4)C(=O)[C@@H]3CC[C@@H]12", "composite z-score": 0.292}, {"compound": "CCOC(=O)[C@H](CC(C)C)NC(=O)CCC1CC(OC(=O)NCCc2ccc(F)cc2)CC2(CCCC(COC(=O)NCCc3ccc(Cl)cc3)O2)O1", "note": "(some centres not stated)", "composite z-score": 0.555}, {"compound": "CC(=O)Nc1ccc([C@@H]2N[C@H](C(=O)O)CC[C@H]2C)cc1", "composite z-score": 0.101}, {"compound": "CCOC(=O)NN=C1C[C@@H](O)[C@@H](O)[C@@H]2[C@@H]3C(=O)N(c4cccc(Oc5ccccc5)c4)C(=O)[C@@H]3CC[C@H]12", "composite z-score": 0.0643}, {"compound": "Cc1ccc(S(=O)(=O)N[C@H]2COC(=O)CC=C[C@H](C)[C@@H](NS(=O)(=O)c3ccc(C)cc3)COC(=O)CC=C[C@@H]2C)cc1", "composite z-score": -0.11}, {"compound": "CC1O[C@H]2C3=C(C(=O)[C@@H]4O[C@@H]4[C@H]3O)[C@@H]1C1[C@@H](C)OC=C3[C@H](O)C4O[C@@H]4C(=NOCc4ccccc4)[C@]312", "note": "(some centres not stated)", "composite z-score": 0.161}, {"compound": "C[C@@H](c1ccccc1)N1C(=O)[C@H]2[C@H]3[C@H](O)[C@H](O)CC(=NO[C@@H]4O[C@H](CO)[C@@H](O)[C@H](O)[C@H]4O)[C@@H]3CC[C@H]2C1=O", "composite z-score": 0.0794}, {"compound": "CON=C(C)CCC(=O)OC[C@H]1O[C@H](c2ccccc2)C=C[C@@H]1Oc1ccc(OC)cc1", "composite z-score": 0.564}, {"compound": "COC(=O)[C@H](C)NC(=O)CCC1CC(OC(=O)NCc2ccc3c(c2)OCO3)CC2(CCCC(COC(=O)NCC(c3ccccc3)c3ccccc3)O2)O1", "note": "(some centres not stated)", "composite z-score": 0.6}, {"compound": "COC(=O)[C@H](C)NC(=O)CCC1CC(OC(=O)NCCc2ccc(F)cc2)CC2(CCCC(COC(=O)NCCC(C)C)O2)O1", "note": "(some centres not stated)", "composite z-score": 0.255}, {"compound": "O=C1[C@H]2[C@H]3[C@H](O)[C@H](O)CC(=NOCc4ccccc4)[C@@H]3CC[C@H]2C(=O)N1c1ccc(F)cc1F", "composite z-score": -0.0167}, {"compound": "CC(C)=CCCC(C)=CCON=C1C[C@@H](O)[C@@H](O)[C@@H]2[C@@H]3C(=O)N(C4CCCCC4)C(=O)[C@@H]3CC[C@@H]12", "composite z-score": 0.24}, {"compound": "CC(C)CON=C1C[C@@H](O)[C@@H](O)[C@@H]2[C@@H]3C(=O)N(Cc4ccc5c(c4)OCO5)C(=O)[C@@H]3CC[C@H]12", "composite z-score": 0.365}, {"compound": "CCOC(=O)[C@H](Cc1ccccc1)NC(=O)CCC1CC(OC(=O)NCc2ccc3c(c2)OCO3)CC2(CCCC(COC(=O)NCCc3ccccc3OC)O2)O1", "note": "(some centres not stated)", "composite z-score": 0.296}, {"compound": "Cc1cc2c(c(=O)o1)[C@@H](O)[C@H]1O[C@H]1C2=O", "composite z-score": 0.149}, {"compound": "CC(=O)O[C@H]1C2=CO[C@H](C)[C@H]3[C@H]4C5=C([C@H](O)[C@H]6O[C@H]6C5=O)[C@H](OC4C)[C@@]23C(=O)[C@@H]2O[C@@H]21", "note": "(some centres not stated)", "composite z-score": 0.25}, {"compound": "CCOC(=O)[C@H](Cc1ccccc1)NC(=O)CCC1CC(OC(=O)NCc2cccc3ccccc23)CC2(CCCC(COC(=O)NCc3ccccc3)O2)O1", "note": "(some centres not stated)", "composite z-score": 0.0636}, {"compound": "CO[C@@H]1COC(=O)[C@@H](C)COC(=O)[C@@H](C)NC(=O)CC=C[C@@H]1C", "composite z-score": 0.102}, {"compound": "CCOC(=O)[C@H](Cc1ccccc1)NC(=O)CCC1CC(OC(=O)NCc2ccc3c(c2)OCO3)CC2(CCCC(COC(=O)NCCC(C)C)O2)O1", "note": "(some centres not stated)", "composite z-score": 0.403}, {"compound": "COc1ccc(COC(=O)NN=C2C[C@@H](O)[C@@H](O)[C@@H]3[C@@H]4C(=O)N(C5CCCCC5)C(=O)[C@@H]4CC[C@H]23)cc1", "composite z-score": -0.244}, {"compound": "CCC1=NOC(CCC2CC(OC(=O)NCc3cccc4c3OCO4)CC3(CCCC(COC(=O)NCCc4ccccc4OC)O3)O2)C1", "note": "(configuration not stated)", "composite z-score": 0.196}, {"compound": "COC(=O)CC=C[C@@H](C)[C@@H](C=NO[C@@H]1O[C@H](COC(C)=O)[C@@H](OC(C)=O)[C@H](OC(C)=O)[C@H]1OC(C)=O)NS(=O)(=O)c1ccc(C)cc1", "composite z-score": -0.0003}, {"compound": "CCOC(=O)[C@H](CC(C)C)NC(=O)CCC1CC(OC(=O)NCc2ccc3c(c2)OCO3)CC2(CCCC(COC(=O)NCCCN3CCCC3=O)O2)O1", "note": "(some centres not stated)", "composite z-score": 0.353}, {"compound": "O=C1C2=CC[C@H]3C(=O)N(c4cccc(Oc5ccccc5)c4)C(=O)[C@H]3[C@H]2[C@H](O)[C@@H]2O[C@H]12", "composite z-score": 0.0049}, {"compound": "COC(=O)[C@H](C)NC(=O)CCC1CC(OC(=O)NCc2ccc3c(c2)OCO3)CC2(CCCC(COC(=O)NCc3cccc(C(F)(F)F)c3)O2)O1", "note": "(some centres not stated)", "composite z-score": -0.0362}, {"compound": "CO[C@H]1COC(=O)CC=C[C@H](C)[C@@H](OC)COC(=O)[C@@H](C)NC(=O)CC=C[C@@H]1C", "composite z-score": 0.0073}]}]}
